Bioassay records as filed in PubChem BioAssay.
A selection: hits, their analogues and other compounds. The true share with any hit is near 10%.
G9a inh – G9a (human) methyltransferase inhibition. Potency, µM (highest dose often 102 µM), for the others: at the top dose activity, negative = inhibition, usual class: inhibitors. 350,000 compounds, 8.8% hits. Q96KQ7. G9a H3K9 monomethylation, AlphaScreen, 2 h. AID 504332; also: potency is read from the fitted curve at half-maximal effect; % is scaled to controls: 0 for no effect and ±100 for the full control effect; nearly all actives have a fitted effect of over 75% in size
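Compounds were preincubated with 20 nM G9a for 15 min, after which biotinylated H3K9 peptide (500 nM) and SAM (20 uM) started a 2 h room-temperature reaction. Monomethylated product was quantified by antibody-based AlphaScreen chemiluminescence.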
CtBP-E1A blk – CtBP/E1A binding inhibition | AlphaScreen GST-E1A/His-CtBP binding, 1536-well; active compounds read low | 340,000 compounds, 0.49% hits | activity change, % (no concentration beside the values); in the data active = activity change below about -65%; inconclusive = mostly about -30% to -63%; also: % is scaled to controls: 0 for no effect and ±100 for the full control effect
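Homogeneous bead-based format: GST-tagged E1A captured on glutathione donor beads, His-tagged CtBP on nickel acceptor beads; compounds precede bead addition by 2 h at 37 °C.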
JMJD2A Tudor – JMJD2A Tudor domain (human) inhibition; O75164; AlphaScreen JMJD2A-Tudor / H3K4me3 peptide binding; Potency, µM (doses to about 114 µM), without a hit: at the highest dose activity change, negative = inhibition, hits mostly inhibitors; 390,000 compounds, 4.4% hits; also: potency is read from the fitted curve at half-maximal effect; % is scaled to controls: 0 for no effect and ±100 for the full control effect; nearly all actives have a fitted effect of over 50% in size
Six1-Eya2 blk – Six1/Eya2 interaction inhibition | activity change, % (test concentration not listed) | Q15475+O00167 | AlphaScreen GST-Six1/His-Eya2 binding, biochemical; active compounds read low | 360,000 compounds, 0.56% hits; in the data active = activity change below about -65%; inconclusive = mostly about -30% to -63%; also: % is scaled to controls: 0 for no effect and ±100 for the full control effect
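AlphaScreen with GST-Six1 and His-Eya2 (5X mix: 250 nM and 500 nM), glutathione donor and nickel acceptor beads; buffer 50 mM Tris pH 8.0, 300 mM NaCl, 1 mM TCEP; 1 h at 37 C in the dark.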
HP1b binding inh – blocks HP1-beta chromodomain binding to methylated histone tails; AlphaScreen HP1-beta / biotin-H3K9me3 peptide binding; Potency, µM (doses to about 114 µM), without a hit: at the top dose activity change, negative = inhibition, hits mostly inhibitors; 390,000 compounds, 0.56% hits; AID 540317; also: potency is read from the fitted curve at half-maximal effect; nearly all actives have a fitted effect of over 70% in size
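Compound inhibition of the preformed complex between 50 nM HP1-beta and 50 nM biotinylated H3K9me3 peptide was read by AlphaScreen. Buffer was PBS pH 7.4 with 0.01% Tween-20. Incubations ran 30 min at room temperature, with 10 ug/mL donor/acceptor beads.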
BAZ2B inh – blocks human BAZ2B. Q9UIF8. AlphaScreen BAZ2B-H3K14Ac peptide displacement. Potency, µM (titrated, usually from 114 µM), without a hit: at the highest dose activity change, negative = inhibition, most hits filed as inhibitors. 360,000 compounds, 4.4% hits; also: potency is read from the fitted curve at half-maximal effect; % is scaled to controls: 0 for no effect and ±100 for the full control effect; nearly all actives have a fitted effect of over 60% in size
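AlphaScreen luminescence quantifies BAZ2B engagement of H3K14Ac peptide; the protein and biotinylated peptide are both at 50 nM final, buffer PBS pH 7.4 with 0.01% Tween-20, all steps at room temperature.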
* = called active by the depositor; ? = inconclusive; / = not tested or not shown; [ ] = another dose, or the depositor's remark. Unless noted, calls follow the shape of the dose curve; as a rule, active = well fitted inhibition curve with a large enough effect; inconclusive = small, poorly fitted or top-dose-only effect; inactive = no such curve, though single readings can be large or run the other way.

SMILES | G9a inh | CtBP-E1A blk | JMJD2A Tudor | Six1-Eya2 blk | HP1b binding inh | BAZ2B inh
COc1ccc(CCN2C(=O)CC(NNc3ccc([N+](=O)[O-])cc3)C2=O)cc1OC (stereo unspecified) | 14µM* | -3 | -21% | -7 | 8% | -36%
CCN(CC(=O)Nc1ccccc1OC)Cc1csc(CC(=O)Nc2ccc(C)cc2)n1 | / | -5 | -32% | 9 | 7%[57 µM] | /
COc1ccc(/C([O-])=C(/C(=S)Nc2ccc(C)c(C)c2)n2c[n+](C)c3ccccc32)cc1OC | 45µM* | -20 | -26% | -6 | -2% | -36%
COc1ccc(CNc2ncccn2)cc1OC | -1% | -24 | -15% | -1 | 32% | -27%
CCCCc1c(O)nc(N2CCN(Cc3ccccc3)CC2)[nH]c1=O | 40µM* | -3 | -24% | 0 | 10% | 7%
CCCC(=O)N1CCc2cc(-c3nc(N)sc3C)ccc21 | 40µM* | -5 | -17% | -2 | -27% | -7%
CCc1cc(C(=O)Nc2nc(-c3ccccn3)cs2)sc1C | -8%[12.7 µM] | -67* | ? | ? | 28% | 71µM*
CCOC(=O)N(C)c1c(CC)nc2c(OCc3ccc(Cl)cc3)cccn12 | / | 2 | / | -6 | / | /
CC(C)(C)Nc1nc(C#N)nc(Nc2ccccc2)n1 | / | / | -12% | / | / | /
Cc1nc2cc(N)ccc2n1-c1ccccc1 | ? | -11 | 35µM* | -5 | ? | -31%
COc1ccc(CCNC(=O)Cn2nc(C)n3c(cc4occc43)c2=O)cc1OC | 4%[59 µM] | / | -12% | / | 25% | 3%
CC(C)C[C@H](NC(=O)c1[nH]cnc1C(=O)N[C@@H](C)C(=O)OCc1ccccc1)C(=O)OCc1ccccc1 | / | -3 | -31% | -5 | 37% | /
CCN1C(=O)/C(=C/c2ccc(OCc3ccc(C(=O)O)cc3)c(Cl)c2)NC1=S | 71µM* | -3 | ? | -8 | -5% | ?
O=C(N/N=C/c1ccc(-c2ccc(S(=O)(=O)Nc3ncccn3)cc2)o1)c1cc2ccccc2cc1O | ? | -20 | 50µM* | -67* | 28µM* | 18µM*
O=C(Nc1ccc(Cl)cc1)C1CCN(c2nc3ccccc3nc2C(F)(F)F)CC1 | 11%[59 µM] | / | -4% | / | 13% | -1%
Cc1ccsc1/C=N/Nc1ncc(Cl)cc1Cl | 35%[59 µM] | 0 | -24% | -10 | 46% | -7%
COc1cc(NC(=S)N2CCN(c3ccccn3)CC2)c(OC)cc1Cl | 16µM* | -20 | ? | -15 | -38% | -26%
Cc1ccc(N(CC(=O)Nc2ccc(Cl)cc2)S(=O)(=O)c2cccc3nonc23)cc1 | ? | / | ? | / | 13% | /
Cc1ccc(N=Nc2ccc3ccccc3c2O)cc1 | 2µM* | -1 | 3.2µM* | -88* | ? | 1.1µM*
O=C(O)c1ccccc1-c1ccc(C=c2sc3nc4cc(Br)cnc4n3c2=O)o1 | / | ? | / | -69* | / | /
CCOC(=O)CCc1ccc(NC(=O)/C=C/c2ccc([N+](=O)[O-])o2)cc1 | / | 13 | -16% | -9 | 21% | /
c1ccc(C(c2nnnn2C2CCCC2)N2CCN(c3ccccc3)CC2)cc1 (stereo unspecified) | -22%[59 µM] | -9 | -22% | -8 | 24% | -33%
COCCN(C(=O)CCN1C(=O)C2CC=CCC2C1=O)c1c(N)n(CC(C)C)c(=O)[nH]c1=O (stereo unspecified) | 26%[12.7 µM] | -3 | -17% | 5 | 24% | 0%
CCc1ccc(NC(=O)Cn2ncc3c4ccccc4n(C)c3c2=O)cc1 | -4% | 6 | -5%[11.4 µM] | 0 | -14% | -12%
Cc1ccccc1-n1c(SCC(=O)N2CCN(c3ccccc3)CC2)nnc1-c1ccncc1 | 45µM* | -6 | -22% | -2 | 20% | 12%
C/C(=N\NC(=O)C(C)Oc1ccc([N+](=O)[O-])cc1)c1ccccn1 (stereo unspecified) | -3%[59 µM] | -94* | 56µM* | -88* | 33% | 25µM*
